About 83,000 compounds went through this panel and 20% of them were active in at least one assay; those are over-represented in the sample as a whole.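 How to read the values: 0–100, growth inhibition (40 = 60% inhibited); 0, no net growth; -100 to 0, cell death (-40 = 40% of starting cells died; -100 = all dead).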 A number with no mark means an inactive call. Activity calls are given as the source filed them. Rule for the calls: active = growth percent below 10; inactive = the rest.
Assays:
Experiment in all cases: NCI-60 one-dose screen, 48 h (100 = growth as untreated, 0 = no growth, -100 = all killed)
Settings in all cases: 10 µM unless noted
SK-MEL-2 melanoma = system: SK-MEL-2 melanoma
SN12C renal = system: SN12C renal
UO-31 renal = system: UO-31 renal
TK-10 renal = system: TK-10 renal
ACHN renal = system: ACHN renal
CAKI-1 renal = system: CAKI-1 renal
A498 renal = system: A498 renal
CCRF-CEM leukemia = system: CCRF-CEM leukemia
MOLT-4 leukemia = system: MOLT-4 leukemia

Row | SMILES | growth (SK-MEL-2 melanoma) | growth (SN12C renal) | growth (UO-31 renal) | growth (TK-10 renal) | growth (ACHN renal) | growth (CAKI-1 renal) | growth (A498 renal) | growth (CCRF-CEM leukemia) | growth (MOLT-4 leukemia)
1 | O=C1C(Cl)=C(NCCN2CCOCC2)C(=O)c2ncccc21 | -23.8% (active) | -69.2% (active) | -75.7% (active) | 28.3% | -42.5% (active) | 88.5% | 74.2% | 5.23% (active) | 8.73% (active)
2 | CC[C@H](CC[C@@H](C)[C@H]1CC[C@H]2[C@@H]3CC[C@@H]4CC(=O)/C(=C\c5ccncc5)C[C@]4(C)[C@H]3CC[C@]12C)C(C)C | 105% | 102% | 90.4% | 107% | 111% | 93.8% | 83% | 107% | 104%
3 | O=C1Nc2ccccc2/C1=C/c1cn(C[C@@H](O)Cn2c3ccccc3c(=O)c3ccccc32)c2ccccc12 | 79.9% | 73.7% | 30.4% | 90.6% | 65.5% | 74.2% | 91.1% | 70.5% | 62.6%
4 | O=C1Nc2ccc(F)cc2/C1=N/c1nnc(Sc2ccccc2)s1 | 102% | 95.4% | 80.2% | 111% | 82.2% | 75.1% | 79% | 47.7% | 77.2%
5 | Cc1nn(-c2ccccc2)c(N2CCCCC2)c1/C=N/NC(=O)Cn1c(=O)sc2ccccc21 | 88.9% | 85% | 48.1% | 88.5% | 66.8% | 34.7% | 80.7% | 84.7% | 54.7%
6 | C[Se]C(=O)CC1=C2C=C(F)C=CC2/C(=C\c2ccc(S(C)=O)cc2)C1C (stereo unspecified) | 17.3% | -51.6% (active) | 18% | -19.2% (active) | 11% | -20.9% (active) | -64.8% (active) | 10.6% | 6.51% (active)
7 | CN1CCN(Cc2ccc(NC(=O)c3cncc(C#Cc4cncc5[nH]ncc45)c3)cc2C(F)(F)F)CC1 | -52.4% (active) | 8.48% (active) | -25% (active) | 12.5% | -0.725% (active) | -52% (active) | -49.5% (active) | 7.31% (active) | 3.77% (active)
8 | O=c1[nH]c(-c2ccc(Cl)cc2)cn1-c1ccc(-n2cc(-c3ccc(Cl)cc3)[nH]c2=O)cc1 | 95.9% | 92% | 105% | 103% | 102% | 65.1% | 109% | 107% | 107%
9 | O=C1c2cccnc2C(=O)c2c1c(C(=O)OCCCN1CCCCC1)c1ccccn21 | -47.3% (active) | -57.6% (active) |  | -11.1% (active) | -55.2% (active) | -24% (active) | 11.1% | -17% (active) | -7.64% (active)
10 | S=c1ssnc1-c1cccs1 | 103% | 106% | 99.9% | 99.5% | 107% |  | 23.4% | 97.5% | 84.9%
11 | CN1CCN(CCCOC(=O)c2c3c(n4ccccc24)C(=O)c2ncccc2C3=O)CC1 | -52.7% (active) | -66.3% (active) | -80.9% (active) | 3.81% (active) | -53.6% (active) | 0.119% (active) | 38.3% | -16.3% (active) | -2.53% (active)
12 | COc1ccc(Nc2ncccc2NC(=O)c2cn(Cc3cccc(Oc4ccccc4)c3)nn2)cc1OC | 95.1% | 81.1% | 54.4% | 96.5% | 93.9% | 82% | 69.6% | 74.7% | 48.1%
13 | COC(=O)c1nc(-c2ccccc2)oc1S(=O)(=O)N1CCC(C(N)=O)CC1 | 91.2% | 83.6% | 55.3% | 23.2% | 39.6% | 49.5% | 87.4% | -3.72% (active) | 1.95% (active)
14 | Cc1ccccc1CNc1c2ccccc2nc2ccccc12 | 40.2% | 24.3% | 15.5% | 38.7% | 11.6% | 25.1% | -2.25% (active) | 17.6% | 8.85% (active)
15 | COc1cc2oc(-c3cccc(NC(=O)c4ccc5c(c4)OCO5)c3)cc(=O)c2c(OC)c1OC | 62.4% |  | 24.2% | 61.6% | 47.8% | 77.1% | 61.1% | -11.9% (active) | 2.9% (active)
16 | COC(=O)C1=Nc2ccc(F)cc2/C1=C\c1sc(Nc2ccc(O)cc2)nc1O | 47.3% | 85.7% | 62.6% | 96.9% | 84.9% | 55.5% | 42.4% | 28.2% | 30.4%

Row | SMILES | growth (SK-MEL-2 melanoma) | growth (SN12C renal) | growth (UO-31 renal) | growth (TK-10 renal) | growth (ACHN renal) | growth (CAKI-1 renal) | growth (A498 renal) | growth (CCRF-CEM leukemia) | growth (MOLT-4 leukemia)
17 | O=C(Cn1nnc2ccccc21)Nc1ccc(-c2nc3ccccc3s2)cc1 | 101% |  | 86.5% | 94.8% | 110% | 85.5% | 85.1% | 69.7% | 61.6%
18 | COc1ccc2c(c1)c(-c1ccc(-c3cn(C)c4ccc(OC)cc34)[nH]1)cn2C | 45.3% | 31.7% | -47.3% (active) | 35.7% | -44.6% (active) | 25.6% | 71.8% | -5.64% (active) | 27.7%
19 | NS(=O)(=O)c1ccc(N/C=C/C(=O)c2cc3ccccc3oc2=O)cc1 | 109% | 96% | 62.4% | 125% | 99.7% |  | 111% | 108% | 103%
20 | COc1cc(-c2cc(-c3ccc(Nc4ncnc5cc(Cl)ccc45)cc3)nc(N3CCN(C)CC3)n2)cc(OC)c1OC | 93.4% | 88.6% | 23.4% | 136% | 75.4% | 91% | 102% | 52.5% | 58.1%
21 | CCN(CC)c1ccc(/C=C\c2cc(C)c3cc(C)ccc3n2)cc1 | 14.4% | 45.1% | 26.6% | 54.8% | 38.8% | 28.5% | 18.2% | 34.1% | 40.2%
22 | CC(C)CCSc1nc(Nc2ccccc2)c(C#N)c(-c2ccccc2)n1 | 81.4% | 27.1% | 12.9% | 24.7% | -21.2% (active) | 26.8% | -8.82% (active) | 54.9% | 80.7%
23 | COc1cc(N2C(=O)[C@H](c3ccccc3)C2c2ccc(SC)cc2)cc(OC)c1OC (stereo partly specified) | 31.1% | 24.3% | 32.5% | 50.9% | 30.2% | 21.3% | -4.14% (active) | 5.22% (active) | 2.92% (active)
24 | CCCCCCCCn1ccc2cc(NC(=O)Cn3cc(CN4CCOCC4)nn3)ccc21 | 100% | 100% | 78.3% | 108% | 98.5% | 83.9% | 99.7% | -31.6% (active) | 35.8%
25 | CCOC(=O)c1c(NC(=O)c2ccc(C(C)(C)C)cc2)sc2cc(O)ccc12 | 112% |  | 70.4% | 129% | 97.5% | 85.9% | 88.8% | 80.1% | 82.3%
26 | COC1=CC(c2ccc[nH]2)=N/C1=C\c1[nH]c(C)c(CC(=O)OCc2ccccc2)c1C | -38.6% (active) | 6.3% (active) | -69% (active) | 4.1% (active) | -9.81% (active) | 0.261% (active) | -11.9% (active) | 4.82% (active) | 2.34% (active)
27 | O=C1OCC2=C1C(c1cccc(F)c1)c1cc3c(cc1N2CCO)OCO3 (stereo unspecified) | 26% | 48.3% | 36.9% | 52.3% | 34.5% |  | 3.08% (active) | 7.3% (active) | 25.6%
28 | N#Cc1c(-c2cccc([N+](=O)[O-])c2)cc(-c2ccc(Nc3nc(Nc4ccc(F)cc4)nc(Nc4ccc(F)cc4)n3)cc2)nc1N | 68.1% | 137% |  | 128% | 108% | 113% | 115% | 78% | 84.6%
29 | CCOC(=O)NN1CC(O)=C(c2nc(-c3ccc(Br)cc3)cs2)C1=N | 128% | 161% | 87% | 116% | 111% | 92.9% | 93.4% | 86.2% | 75.9%
30 | CCOC(=O)c1c(NC(=O)CSc2n[nH]c3nc4ccccc4n23)sc(CC)c1C | 80.6% | 100% | 73.4% | 130% | 96.8% | 108% | 106% | 121% | 79.6%
31 | Nc1c(C(=O)O)cc(Cl)cc1[N+](=O)[O-] | 110% | 93.9% | 79.3% | 118% | 96.5% | 111% | 100% | 78.6% | 94.2%

Reference: PubChem BioAssay (NCI)
